Anesthetic bind – qHTS Assay for Identification of Novel General Anesthetics. Ferritin light chain (Equus caballus), P02791. apoferritin/1-aminoanthracene competitive binding, fluorescence. Potency, µM (top dose mostly 77.5 µM), for inactives: top-dose activity change, negative = displacement, usual class: inhibitors. 0.074% of 350,000 active; also: potency is read from the fitted curve at half-maximal effect; % is scaled to controls: 0 for no effect and ±100 for the full control effect; nearly all actives have a fitted effect of over 20% in size
Target sequence (P02791 2-175 limits assumed): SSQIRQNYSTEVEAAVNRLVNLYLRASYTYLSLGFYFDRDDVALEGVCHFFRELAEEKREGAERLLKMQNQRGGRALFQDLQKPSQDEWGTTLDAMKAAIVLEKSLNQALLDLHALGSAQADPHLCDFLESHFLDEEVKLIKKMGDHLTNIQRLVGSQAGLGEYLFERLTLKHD
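Horse-spleen apoferritin (10 uM) in 50% saturated 1-aminoanthracene in PBS was incubated 10 min at room temperature with compound. Fluorescence (ex 380, em 535 nm) was normalized to free and bound 1-AMA, with concentration-response fitted by a four-parameter Hill equation.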
Giardia kill – Small Molecules that selectively kill Giardia lamblia: qHTS. activity change, % at 7.66 µM, hits read low. 0.15% of 340,000 active. Giardia lamblia trophozoite viability; in the data active = activity change below about -80%; inconclusive = between about -30% and that limit;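 also: parasites exposed to compound for two days anaerobically before the ATP read; % is scaled to controls: 0 for no effect and ±100 for the full control effect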
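Viability, read as ATP luminescence: trophozoites at 100 cells/well, compound added, 48 hrs anaerobic at 37 deg C, then 15-30 min room-temperature development before reading.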
A549 tox – Nrf2 qHTS screen for inhibitors: counterscreen for cytotoxicity; A549 ARE-Fluc cells, CellTiter-Fluor viability, 18-24 h; AID 504648, 2011; Potency, µM (top dose mostly 46 µM), without a hit: at the top dose activity change, negative = cytotoxicity, usual class: inhibitors; 0.16% of 390,000 active; also: potency is read from the fitted curve at half-maximal effect; % is scaled to controls: 0 for no effect and ±100 for the full control effect
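Cytotoxicity counterscreen: CellTiter-Fluor fluorescence was measured in A549 ARE_Fluc cells after 18-24 h of compound exposure in a concentration series. The subsequent BugLite luminescent read reports ARE-luciferase activity.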
Nrf2 ARE act – qHTS of Nrf2 Activators | Potency, µM (titrated, usually from 46.1 µM), inactives show top-dose activation, actives largely listed as activators | AID 624171, 2012 | AREc32 ARE-luciferase reporter (MCF7-derived line), luminescence, 24 h | 0.31% of 410,000 active; also: potency is read from the fitted curve at half-maximal effect; % of control where 0% means no effect; nearly all actives have a fitted effect of over 65% in size
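Nrf2 activation is followed as ARE-luciferase induction in the AREc32 line after one day of compound treatment; luminescence is read with Steady-Glo.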
mIDH1 inhibitor – qHTS for Inhibitors of mutant isocitrate dehydrogenase 1 (IDH1): qHTS; 0.093% of 390,000 active; Isocitrate dehydrogenase [NADP] cytoplasmic (Homo sapiens), O75874; IDH1-R132H enzyme, NADPH consumption, diaphorase/resazurin fluorescence; Potency, µM (series often up to 76.6 µM), for inactives: at the top dose activity change, negative = inhibition, hits mostly inhibitors; also: potency is read from the fitted curve at half-maximal effect; % is scaled to controls: 0 for no effect and ±100 for the full control effect; nearly all actives have a fitted effect of over 65% in size
Target sequence (O75874 whole entry R132H, stated change not applied): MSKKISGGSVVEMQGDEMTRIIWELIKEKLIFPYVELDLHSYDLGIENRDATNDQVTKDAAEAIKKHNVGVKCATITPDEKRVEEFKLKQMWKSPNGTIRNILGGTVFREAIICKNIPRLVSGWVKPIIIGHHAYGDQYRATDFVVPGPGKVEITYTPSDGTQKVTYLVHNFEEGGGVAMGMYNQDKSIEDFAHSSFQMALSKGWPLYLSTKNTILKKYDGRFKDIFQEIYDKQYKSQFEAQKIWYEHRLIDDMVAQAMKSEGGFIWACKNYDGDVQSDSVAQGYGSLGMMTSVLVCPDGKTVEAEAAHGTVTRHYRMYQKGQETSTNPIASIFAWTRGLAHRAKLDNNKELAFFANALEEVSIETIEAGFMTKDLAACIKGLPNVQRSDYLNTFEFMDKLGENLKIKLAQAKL
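IDH1-R132H (0.5 ug/mL) preincubated 30 min with compound, then NADPH (0.016 mM) and alpha-KG (2 mM) added; 80 min at RT, pH 7.5. Remaining NADPH coupled via diaphorase/resazurin to fluorescence (540/590 nm); concentration-response curves normalized to no-enzyme control.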
Nrf2 inh – Nrf2 qHTS screen for inhibitors; A549 ARE-Fluc reporter, luciferase luminescence, 18-24 h; Potency, µM (series often up to 46 µM), for inactives: at the highest dose activity change, negative = inhibition, usual class: inhibitors; 2.1% of 360,000 active; also: potency is read from the fitted curve at half-maximal effect; % is scaled to controls: 0 for no effect and ±100 for the full control effect; nearly all actives have a fitted effect of over 60% in size
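In this cell-based qHTS, ARE-driven firefly luciferase in A549 cells reports Nrf2 activity; the luminescent signal after BugLite lysis is the measured value, with a prior CellTiter-Fluor read for cell health.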
The depositor's hits bear a star; ? = inconclusive; nt = no result given; [ ] = dose if it differs, or a comment. Compounds with a hit are over-represented: about 2.3% of the library has one in this group of screens. Unless noted, calls follow the shape of the dose curve; as a rule, active = well fitted curve in the direction sought with a large enough effect; inconclusive = small, poorly fitted or top-dose-only effect, or another doubt; inactive = no such curve, though single readings can be large; an effect the other way counts as inactive or inconclusive.

SMILES	Anesthetic bind	Giardia kill	A549 tox	Nrf2 ARE act	mIDH1 inhibitor	Nrf2 inh
Cc1cccc(C(=O)NNC(=O)C2CCCCC2)c1O	nt	nt	nt	0%	-6%	nt
CNS(=O)(=O)c1cn(CC(=O)N2CCN(c3ccc(C(C)=O)cc3)CC2)cc1S(=O)(=O)NC	9%	nt	9%	0%	-9%	1%
COC(=O)C[C@H]1C[C@H]2c3cc(NC(=O)C4CCOCC4)ccc3O[C@H]2[C@H](CO)O1	nt	nt	nt	-1%	-2%	nt
C=CCc1cccc(C=Nc2cc(Br)ccc2O)c1O	-9%	3	-17%	6.3µM*	6%	?
O=C(c1ccccc1)c1ccc2nc(-c3ccc(NC(=O)c4ccccc4Br)cc3)[nH]c2c1	?	21	-7%	0%	-10%	?
CC(=O)Nc1ccc(-c2csc(NC(=O)Cc3cccc(F)c3)n2)cc1	0%	6	3%	5%	3%	21µM*
C=Cc1ccc(Cn2c(=O)n(-c3ccccc3C)c(=O)c3c4c(sc32)CN(C(C)=O)CC4)cc1	-9%	nt	-18%	9%	-15%	?
Cc1cc(Br)cn2c(Cc3ccccc3)c(-c3cccc(Br)c3)nc12	nt	nt	nt	6%	nt	nt
CC(C)CCNC(=O)c1cc(-c2cccnc2)nc2ccc(S(=O)(=O)N3CCC(C)CC3)cc12	3%	nt	5%	-1%	6%	nt
Cc1cc(C(=O)N2CCCC2(C)C(=O)NCC(C)C)nn1C(C)(C)C (stereo unspecified)	nt	nt	nt	0%	nt	nt
COc1ccc(C2=NS(=O)(=O)N(C)C(C(=O)N3CCc4ccccc4C3)=C2)cc1OC	389%	14	-28%	4%	-6%	15µM*
Cc1ccc(S(=O)(=O)N(C)C)cc1NC(=O)C(C)N(C)Cc1sccc1C (stereo unspecified)	-2%	-19	-18%	0%	13%	13µM*
COC(C(=O)Nc1ccc(S(=O)(=O)Nc2cccc3ccccc23)cc1)c1ccccc1 (stereo unspecified)	-10%	-1	-7%	0%[9.22 µM]	-3%	23µM*
O=C(Oc1ccc(Br)cc1C(=S)N1CCCCC1)c1cc([N+](=O)[O-])cc([N+](=O)[O-])c1	32µM*	-2	-2%	1%	1%	-8%
COc1ccc2cc(C(C)C(=O)Nc3cccc(S(=O)(=O)N(C)C)c3)ccc2c1 (stereo unspecified)	-3%	1	-21%	4%	-7%	16µM*
CCCc1nn2c(=O)cc(COC(=O)c3ccc(NC(=O)COc4ccccc4F)cc3)nc2s1	-6%	nt	-2%	4%	12%	nt
CCS(=O)(=O)c1ccc2oc(SCC(=O)NC34CC5CC(CC(C5)C3)C4)nc2c1	?	-1	-2%	5%	1%	?
O=C1OC(Nc2ccc3c(c2)OCO3)c2ccccc21 (stereo unspecified)	?	14	-17%	11µM*	3%	?
Cc1ccc(OCC(=O)c2cc(C)n(-c3ccccc3)c2C)c([N+](=O)[O-])n1	-16%	-102*	-2%	-1%	3%	?
CCC(=O)N1CCc2cc(S(=O)(=O)CCC(=O)Nc3ccc(Cl)c(C(F)(F)F)c3)ccc21	-21%	nt	-2%	23%	-2%	21µM*
CC1CCC(C(C)C)C(OC(=O)Cn2c(-c3ccc(Br)cc3)[n+](C)c3ccccc32)C1 (stereo unspecified)	-17%	4	?	-3%	5%	21µM*
CC1CCN(S(=O)(=O)c2ccc(C(=O)Nc3ccccc3-c3nc4ccccc4[nH]3)cc2)CC1	-4%	-11	-9%	0%	2%	26µM*
CCOCc1cc(CN2CCN(c3cccc(Cl)c3)CC2)c(O)c2ncccc12	-17%	nt	4%	1%	-7%	?
Cc1ccc(N(C)C(=O)N2CCN(S(=O)(=O)c3ccc4ccccc4c3)CC2)cc1	-8%	-14	-17%	-1%	-2%	18µM*
Cc1cccc(-n2cnc3cc(C(=O)NCc4ccccc4Cl)ccc32)c1	1%	nt	-17%	1%	39%	nt
SMILES	Anesthetic bind	Giardia kill	A549 tox	Nrf2 ARE act	mIDH1 inhibitor	Nrf2 inh
CC(C)Cn1c(N)c(C(=O)COC(=O)c2ccccc2Cl)c(=O)n(C)c1=O	-15%	3	3%	0%	4%	-9%
CCc1ccccc1NC(=O)CSc1ncc2c(n1)-c1cc(Cl)ccc1N(Cc1ccccc1)S2(=O)=O	-8%	nt	4%	-1%	10%	?
CCOC(=O)c1cccc(NC(=O)c2cc3cc4ccc(C)cc4nc3s2)c1	-2%	nt	4%	-1%	-10%	?
COc1ccc(-c2cn3c(C)c(C(=O)N4CCc5ccccc5C4)sc3n2)cc1	-8%	18	-5%	0%	-11%	16µM*
CCN(C(=O)CN1C(=O)S/C(=C\c2cccc(Cl)c2)C1=O)C1CCS(=O)(=O)C1 (stereo unspecified)	-20%	3	0%	11µM*	-9%	-16%
O=C(Cn1nnc(-c2ccc(CN3CCOCC3)cc2)n1)Nc1nc(-c2ccccc2)cs1	?	38	-1%	2%	1%	16µM*
COc1ccccc1C(=O)NNC(=O)c1cccc(Br)c1	?	7	16%	6.3µM*	3%	?
Cc1ccccc1-c1nc(CS(=O)(=O)CC(=O)NCCCc2ccccc2)c(C)o1	2%	nt	?	0%	2%	21µM*
CCOC(=O)C1=C(CN2CCN(c3cc(C)ccc3C)CC2)NC(=O)NC1c1ccc(Cl)cc1 (stereo unspecified)	-1%	nt	-18%	0%	-10%	21µM*
COc1cccc(-c2oc3c(c2C#CCCO)C(O)CCC3)c1 (stereo unspecified)	nt	nt	nt	0%	nt	nt
Cc1ccc(O/C=C2/Nn3c(nnc3-c3cc(-c4ccccc4)n[nH]3)S2)cc1	nt	15	1%	nt	nt	2%
Cc1c(F)cccc1NC(=O)C1CCCN1S(=O)(=O)c1ccc(F)cc1 (stereo unspecified)	-3%	nt	5%	0%	nt	-9%
O=C(Nc1cc(Cl)ccc1O)c1cc(-c2ccco2)on1	-4%	-18	-4%	6.3µM*	5%	-12%
COc1ccc(OC)c(S(=O)(=O)N2CCN(C(=O)c3cc(C4CC4)nn3-c3ccccc3)CC2)c1	nt	17	-9%	0%	2%	26µM*
CC(C)Cn1c(N)c(C(=O)COC(=O)c2ccc3c(c2)OCCO3)c(=O)n(C)c1=O	-5%	2	-15%	0%	1%	10µM*

Source: PubChem
